Compounds without any hit were thinned out: in the full panel of roughly 79,000, 15% have a hit. Rule as the data show it: active = growth inhibition above about 70%; inactive = the rest.
Columns and labels:
[1] = NCI Yeast Anticancer Drug Screen. Data for the rad50 strain (AID 155);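 also: 0% = growth of vehicle-only cultures of the same strain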; conditions: S. cerevisiae rad50 strain growth inhibition; at 50.0 µM; hits give high values
Procedure, shortened: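 Readout: growth inhibition relative to vehicle-treated cultures. Compound exposure was carried out in a genetically defined yeast strain deficient in DNA damage repair.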

[2] = NCI Yeast Anticancer Drug Screen. Data for the mec2-1 strain (AID 157); conditions: S. cerevisiae mec2-1 strain, at 50.0 µM, hits give high values
Procedure, shortened: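 Using mec2-1 yeast: add compound, measure growth, express inhibition versus vehicle-treated cultures.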

[3] = NCI Yeast Anticancer Drug Screen. Data for the sgs1 mgt1 strain (AID 161);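 also: 0% = growth of cultures given vehicle only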; conditions: S. cerevisiae sgs1 mgt1 strain, at 50.0 µM, hits give high values
Procedure, shortened: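 Percent growth inhibition was derived by comparing compound-exposed mutant yeast with vehicle-exposed cultures. The strain carries alterations in DNA damage repair.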

[4] = NCI Yeast Anticancer Drug Screen. Data for the cln2 rad14 strain (AID 165);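 also: 0% = growth equal to vehicle treated cultures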; conditions: S. cerevisiae cln2 rad14 strain, at 50.0 µM, hits give high values
Procedure, shortened: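 Yeast strain cln2 rad14, bearing defects in cell cycle control and DNA repair, serves as the test system; values reflect growth inhibition compared with vehicle.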

[5] = NCI Yeast Anticancer Drug Screen. Data for the bub3 strain (AID 167); conditions: S. cerevisiae bub3 mutant strain, at 50.0 µM, hits give high values
Procedure, shortened: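 Readout: yeast growth inhibition, expressed relative to vehicle-only wells. The test organism is a mutant strain from a panel with lesions in DNA repair or checkpoint genes.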

[6] = NCI Yeast Anticancer Drug Screen. Data for the mlh1 rad18 strain (AID 175); conditions: S. cerevisiae mlh1 rad18 strain growth inhibition; at 50.0 µM; hits give high values
Procedure, shortened: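 Steps: expose repair-defective yeast to compound; measure growth; express inhibition against vehicle-treated controls.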

Measured: growth inhibition

CC(=O)n1[nH]c(=O)n(-c2ccccc2)c1=O
inactive: [1] -23% | [2] -20.1% | [3] -17.9% | [4] 10.1% | [5] -26.1% | [6] -24.5%

Cc1nn(-c2ccc(Cl)cc2)c2c1c(=O)[nH]c1ccccc12
inactive: [1] 6% | [2] -3.45% | [3] 1% | [4] -24.6% | [5] -2.05% | [6] -5.05%

COC(=O)c1cc(C(=O)O)c(=O)n2ccccc12
inactive: [1] 23% | [2] 50% | [3] 32.1% | [4] 53.2% | [5] 35.2% | [6] 41.5%

CC(C)Cc1cccc(C(C)C)c1NC(=O)CCC(=O)N/N=C1\C(=N/NC(=O)CCC(=O)Nc2c(C(C)C)cccc2C(C)C)C(c2ccc3c(c2)OCO3)Oc2ccccc21 (stereo unspecified)
inactive: [1] 5.2% | [2] -21.6% | [3] -5% | [4] -2.7% | [5] 6.75% | [6] 11.2%

Cc1c(F)cccc1NC(=O)OC(C)C
inactive: [1] 18.2% | [2] -5.15% | [3] -0.7% | [4] -50.8% | [5] 12.8% | [6] 5.1%

Brc1ccc(Br)c2nc(/C=C/c3ccccc3)ccc12
inactive: [1] 11.8% | [2] 1.85% | [3] -7% | [4] -22.6% | [5] 2.45% | [6] 8.25%

CCCCCN(CCCCC)C(=O)C(C)Br (stereo unspecified)
inactive: [1] -3.6% | [2] -12.9% | [3] 12.8% | [4] -12.9% | [5] 44.9% | [6] 3.1%

O=C(O)c1cc(Br)ccc1[N+](=O)[O-]
inactive: [1] -5.8% | [2] -25.4% | [3] 3.95% | [4] 7.05% | [5] -1.95% | [6] -11%

COc1ccc(C(=O)C(C(=O)CCC(=O)Nc2ccc(Cl)c(Cl)c2)c2ccc(OC)cc2)cc1 (stereo unspecified)
inactive: [1] -9.65% | [2] 1.7% | [3] -11.3% | [4] -8.6% | [5] 18.6% | [6] -17.9%

Cn1c(=O)c2[nH]c(CCCCCc3nc4c([nH]3)c(=O)n(C)c(=O)n4C)nc2n(C)c1=O
inactive: [1] -9% | [2] 7.15% | [3] -27.3% | [4] -18.5% | [5] -16.4% | [6] -16.1%

OC(c1ccccc1)C1(O)CCCCC1 (stereo unspecified)
inactive: [1] -10.8% | [2] -5.25% | [3] -1.7% | [4] -52.5% | [5] -17.1% | [6] 9.75%

CCCC(=O)Oc1ccc(Br)cc1
inactive: [1] 6.6% | [2] -22.4% | [3] -5.25% | [4] 12.8% | [5] -17.9% | [6] 20.9%

CCc1c(C)nc2[nH]ncn2c1=O
inactive: [1] 10.8% | [2] -2.1% | [3] 11.1% | [4] -2.25% | [5] 7.25% | [6] 6.7%

O=C(CSc1nnc(Cc2ccccc2)o1)Nc1ccc([N+](=O)[O-])cc1
inactive: [1] 11.2% | [2] 15.1% | [3] 5.65% | [4] 10.5% | [5] 19% | [6] -7.15%

C=CCCCCCCCCC(=O)NCC1CCCCO1 (stereo unspecified)
inactive: [1] 2.8% | [2] -0.5% | [3] 67.6% | [4] -1.35% | [5] 10.1% | [6] 58.1%

Cc1cccnc1N
inactive: [1] -9.4% | [2] -31.6% | [3] 5.3% | [4] -11.6% | [5] -1.15% | [6] 14.7%

Cn1ccnc1SC(=O)C(Cl)(c1ccccc1)c1ccccc1
inactive: [1] -13.2% | [2] 5.85% | [3] -0.8% | [4] -18.4% | [5] 0.35% | [6] 5.45%

O=C1CSC(=S)N1c1ccco1
inactive: [1] 3.4% | [2] -20.1% | [3] 17.9% | [4] 20.7% | [5] -13.1% | [6] 2.85%

C/C(=N/NC(=O)c1ccncc1)C(F)(F)F
inactive: [1] -29.8% | [2] 5.75% | [3] -25.9% | [4] -6.85% | [5] 14% | [6] 7.85%

CCOC(=O)CC1CC(CN)(C(=O)OCC)CO1 (stereo unspecified)
inactive: [1] -21.6% | [2] 12.2% | [3] -6.9% | [4] 3.65% | [5] -0.4% | [6] -22.9%

OCC1COc2cc(Cl)c(Cl)cc2O1 (stereo unspecified)
inactive: [1] 47.8% | [2] 9.65% | [3] 33.3% | [4] 15% | [5] 36.9% | [6] 50.2%

CCNc1ncnc2c1cnn2C1CCCCC1
inactive: [1] 5.3% | [2] -7.15% | [3] -5.85% | [4] -35.9% | [5] 0.5% | [6] -2.5%

Cc1ccc(N=Nc2ccc(C)cc2NC(=S)Nc2ccccc2)cc1
inactive: [1] -11.2% | [2] -0.95% | [3] -12.3% | [4] -20.9% | [5] 7.7% | [6] -8.75%

CC1(C)OC(=O)C(=CN(C2CCCCC2)C2CCCCC2)C(=O)O1
inactive: [1] -6.45% | [2] -6.6% | [3] 7% | [4] -21.2% | [5] -33.6% | [6] -13.3%

OCC=C1CCCCCC1
inactive: [1] 4.9% | [2] 6.8% | [3] 1.5% | [4] -4.25% | [5] 12.3% | [6] 2.95%

C/C=C\C(=O)OC1CCC(C2CCCCC2)CC1 (stereo unspecified)
inactive: [1] 25.3% | [2] 9.3% | [3] 14.8% | [4] 1.25% | [5] 56.6% | [6] -2.15%

CC1(c2cccc3ccccc23)OC(=O)c2cccc(F)c21 (stereo unspecified)
inactive: [1] -10.9% | [2] -7.1% | [3] -16.1% | [4] 23.4% | [5] 7.6% | [6] 0.55%

CCOC(=O)CC(CSCP(=O)(OCC)OCC)C(=O)OCC (stereo unspecified)
inactive: [1] 5.15% | [2] -1.35% | [3] 13.2% | [4] 3.4% | [5] 9.55% | [6] 16.2%

CC(=O)SCCCCl
inactive: [1] -9.25% | [2] 2.1% | [3] 11.2% | [4] -1.25% | [5] 8.25% | [6] -11.3%

CCOc1ccc(NC(=S)NC=C(C(N)=O)C(N)=O)cc1
inactive: [1] -47.3% | [2] -41.3% | [3] -10.7% | [4] 19.2% | [5] 3.9% | [6] -22.6%

O=C1c2ccccc2C(=C(c2ccccc2)c2ccccc2)c2ccccc21
inactive: [1] 29.1% | [2] -19.5% | [3] -10.3% | [4] 10.6% | [5] 5.35% | [6] -4.75%

CC(C)(C)NNC(=O)/C(=C/c1ccc([N+](=O)[O-])cc1)NC(=O)c1ccccc1
inactive: [1] 11.6% | [2] -17.3% | [3] -8.5% | [4] 5.2% | [5] -6.2% | [6] -15.7%

CCCCCOP(=O)(OCCCCC)C(c1ccccc1)c1ccccc1
inactive: [1] 1% | [2] -44.9% | [3] -4.15% | [4] -33.4% | [5] 9.5% | [6] -11.9%

COC(=O)CC1C(OC)OC23CCC1C2(C)CCC1C3CCC2CC(OC(C)=O)CCC21C (stereo unspecified)
inactive: [1] 28.1% | [2] 3% | [3] 13.8% | [4] -30.2% | [5] -1.7% | [6] 8.5%

C/C(=N\n1cc(-c2ccccc2)nc1N)c1ccccc1
inactive: [1] -2.8% | [2] 4.2% | [3] 6% | [4] 13.5% | [5] 20.6% | [6] 13.1%

C#CC(C)(O)CC(C)C (stereo unspecified)
inactive: [1] 1.9% | [2] -1.2% | [3] -8.6% | [4] -73.7% | [5] 6.65% | [6] -71.7%

NSC(=S)NCc1ccco1
inactive: [1] 1% | [2] -2.95% | [3] 7.75% | [4] -52.1% | [5] 15.8% | [6] 13.7%

CCOC(=O)C(CO)C1CCCC1 (stereo unspecified)
inactive: [1] 10.3% | [2] -2.65% | [3] 7.9% | [4] -5.4% | [5] 5.05% | [6] 2.75%

CC(=O)c1cccc(NC(=O)C(=O)C(C(=O)c2ccccc2F)C2OC(=O)c3ccccc32)c1 (stereo unspecified)
inactive: [1] 9.2% | [2] -7.2% | [3] -5.45% | [4] 3.7% | [5] -6.2% | [6] -4.05%

O=C1c2ccccc2-c2nnsc21
inactive: [1] -20.7% | [2] -14.4% | [3] 2.3% | [4] -12.6% | [5] -6.2% | [6] 19.5%

CCN(CC)CCN=C1Nc2ccccc2N(O)N1
inactive: [1] 0.55% | [2] -1.5% | [3] 11.6% | [4] -23.3% | [5] 12.6% | [6] -2.95%
